In the supplement of paper PMC7411054:
Counter-ions that a name gives are not always drawn.

Key:
Assay in all cases: lowest phenotypically active concentration; higher = less potent
Settings in all cases: treatment time: 24 h
[1] = test system: A549-ACTB-RAB5A
Method in brief: (§1)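 Four wells per concentration (0.3, 1, 3 or 9 µM) were treated for 24 h in each of fifteen gene-edited reporter lines from A549, HepG2 and WPMY1 cells, then imaged live. After normalising live-cell features to solvent control wells, deviation was defined as ≥3 of 4 wells lying past the 95th percentile of control Euclidean distances. Reproducibility was defined as a median replicate Pearson correlation above the 95th percentile of non-replicates. Both had to hold for phenotypic activity.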

[2] = test system: A549-CANX-COX4
Method in brief: as §1

[3] = test system: A549-TP53BP1-CLTA
Method in brief: as §1

[4] = test system: A549-TUBA1B-RELA
Method in brief: as §1

[5] = test system: HepG2-ACTB-RAB5A
Method in brief: as §1

[6] = test system: HepG2-TP53BP1-CLTA
Method in brief: as §1

[7] = test system: WPMY1-ACTB-RAB5A
Method in brief: as §1

[8] = test system: WPMY1-CANX-COX4
Method in brief: as §1

[9] = test system: WPMY1-TUBA1B-RELA
Method in brief: as §1

[10] = test system: WPMY1-TP53BP1-CLTA
Method in brief: as §1

Measured: lowest phenotypically active concentration

O=C(NCCN1CCC2(CC1)C(=O)NCN2c1cccc(F)c1)c1ccc(F)c(F)c1 [ML 298 hydrochloride]
3 µM: [1] | [4]
not listed: [10]
9 µM: all other assays above

C[C@@]12C(=O)OC(=O)[C@]1(C)[C@H]1CC[C@@H]2O1 [Cantharidin]
9 µM: [6] | [8]
not listed: [4]
3 µM: all other assays above

CN1CCC2=C[C@H](O)[C@H]3OC(=O)c4cc5c(cc4[C@H]3[C@@H]21)OCO5 [Hippeastrine hydrobromide]
9 µM: [1]

Cc1c(C(=O)Nc2cccc(C(F)(F)F)c2)cc(-c2ccccc2)n1CCCN1CCOCC1
9 µM: [1]

CC[C@@H]1C=CC=CC[C@H](C)[C@@H](O)[C@](C)(O)C(=O)[C@H](C)[C@@H](O)[C@H](C)C(=O)[C@H](C)[C@@H](O)[C@H](C)C=CC(=O)O[C@H]2[C@@H](C)[C@@H](CC1)O[C@@]1(CC[C@@H](C)[C@@H](C[C@H](C)O)O1)[C@@H]2C [Oligomycin A]
1 µM: [8]
not listed: [7] | [9] | [10]
≤ 0.3 µM: all other assays above

COC(=O)[C@@]1(O)C[C@H]2O[C@]1(C)n1c3ccccc3c3c4c(c5c6ccccc6n2c5c31)C(=O)NC4
≤ 0.3 µM: all assays above

O=c1[nH]c2ccccc2n1C1CCN(CCCC(c2ccc(F)cc2)c2ccc(F)cc2)CC1 [pimozide]
9 µM: [1]
3 µM: [4] | [5]

Cc1sc2c(c1C)C(c1ccc(Cl)cc1)=N[C@@H](CC(N)=O)c1nnc(C)n1-2
≤ 0.3 µM: all assays above

CC[C@H]1CN2CC[C@H]1C[C@@H]2[C@@H](O)c1ccnc2ccc(OC)cc12 [Hydroquinidine HCl]
9 µM: [1] | [4] | [7] | [8] | [9]

CCCCCC[C@H]1C(=O)O[C@H](C)[C@H](NC(=O)c2cccc(NC=O)c2O)C(=O)O[C@@H](C)[C@@H]1OC(=O)CC(C)C [antimycin a]
≤ 0.3 µM: all assays above

COc1cc2c(c(OC)c1OC)-c1ccc(O)c(=O)cc1[C@@H](N)CC2 [Trimethylcolchicinic acid]
9 µM: [1] | [2] | [3] | [4]

Cc1cc2c(C(C)C)c(O)c(O)c(C=O)c2c(O)c1-c1c(C)cc2c(C(C)C)c(O)c(O)c(C=O)c2c1O [gossypol]
3 µM: [1] | [10]
9 µM: all other assays above

C[C@]12CC[C@H]3[C@@H](CC[C@]4(O)C[C@@H](O)CC[C@]34C=O)[C@@]1(O)CC[C@@H]2C1=CC(=O)OC1 [Strophanthidin]
≤ 0.3 µM: all assays above

COc1ccc(N(C(=O)Oc2c(C)cccc2C)c2ccnc(Nc3ccc(N4CCN(C)CC4)cc3)n2)c(OC)c1
3 µM: [2] | [3] | [10]
≤ 0.3 µM: [5]
1 µM: [1] | [4] | [6] | [7]

C[C@H](CCC(=O)O)C[C@H](C)C[C@H](C)C(=O)/C=C(\O)[C@H](C)C[C@H](C)C/C=C/[C@@H](C)[C@@H](O)[C@@H](C)[C@@H](O)C[C@@H]1CC[C@@](C)([C@H]2CC[C@@](C)([C@@H](C)O)O2)O1 [Ionomycin free acid]
3 µM: [7]
9 µM: [2] | [8] | [10]

CCN1CCN(C(=O)Cc2ccc(Nc3ncc(F)c(Nc4ccc(C(=O)Nc5ccccc5Cl)cc4)n3)cc2)CC1
≤ 0.3 µM: [6]
not listed: [8]
1 µM: all other assays above

N#CC(C#N)=NNc1cccc(Cl)c1
3 µM: [10] | [9]
9 µM: all other assays above
